{
  "source": "PubChem BioAssay AID1159580",
  "about": "(chemical genetic matrix, 2015)",
  "assay": "chemical genetic growth profiling, strain panel (AID 1159580);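 also: tested at 20 µM; growth read once vehicle control cultures reached saturation at 30 °C; 1 = growth at the plate median or of vehicle wells; lower values mean less growth of the strain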",
  "details": "growth OD",
  "note": "The campaign covered roughly 5,500 compounds. About 2,000 (36%) were called active. Not shown: some 18% with an inconclusive outcome. The list shows a part of the results. Unmarked numbers belong to inactive results. Rule as the data show it: active = normalized growth mostly below about 0.91 (no sharp cut-off); inconclusive = no clear call, values can overlap the other calls; inactive = mostly above about 0.92.",
  "data": [
    {"compound": "CC[n+]1c(-c2ccccc2)c2cc(N)ccc2c2ccc(N)cc21", "values": [
      {"measurement": "normalized growth", "setting": "S. cerevisiae deletion strains, locus YJR075W, strain HOC1, hits give low values", "value": "0.665 (active)"},
      {"measurement": "normalized growth", "setting": "S. cerevisiae deletion strains, locus YKL009W, strain mrt4, hits give low values", "value": "0.867 (active)"},
      {"measurement": "normalized growth", "setting": "S. cerevisiae deletion strains, locus YKL068W, hits give low values", "value": "0.881 (active)"},
      {"measurement": "normalized growth", "setting": "S. cerevisiae deletion strains, locus YKL085W, strain MDH1 (second series), hits give low values", "value": "0.882 (active)"},
      {"measurement": "normalized growth", "setting": "S. cerevisiae deletion strains, locus YKL085W, strain MDH1, hits give low values", "value": "0.882 (active)"},
      {"measurement": "normalized growth", "setting": "S. cerevisiae deletion strains, locus YKL160W, strain elf1, hits give low values", "value": 0.973},
      {"measurement": "normalized growth", "setting": "S. cerevisiae deletion strains, locus YKL190W, strain CNB1, hits give low values", "value": "0.857 (active)"},
      {"measurement": "normalized growth", "setting": "S. cerevisiae deletion strains, locus YKR001C, strain vps1, hits give low values", "value": 0.929},
      {"measurement": "normalized growth", "setting": "S. cerevisiae deletion strains, locus YKR026C, strain gcn3, hits give low values", "value": 0.955},
      {"measurement": "normalized growth", "setting": "S. cerevisiae deletion strains, locus YKR091W, strain srl3, hits give low values", "value": 0.97},
      {"measurement": "normalized growth", "setting": "S. cerevisiae deletion strains, locus YLL001W, strain dnm1, hits give low values", "value": 0.95},
      {"measurement": "normalized growth", "setting": "S. cerevisiae deletion strains, locus YLL026W, hits give low values", "value": 0.97},
      {"measurement": "normalized growth", "setting": "S. cerevisiae deletion strains, locus YLL041C, strain sdh2, hits give low values", "value": 0.972},
      {"measurement": "normalized growth", "setting": "S. cerevisiae deletion strains, locus YLR027C, strain aat2, hits give low values", "value": 0.979},
      {"measurement": "normalized growth", "setting": "S. cerevisiae deletion strains, locus YLR039C, strain RIC1, hits give low values", "value": 0.771},
      {"measurement": "normalized growth", "setting": "S. cerevisiae deletion strains, locus YLR058C, strain SHM2, hits give low values", "value": "0.847 (active)"},
      {"measurement": "normalized growth", "setting": "S. cerevisiae deletion strains, locus YLR102C, strain apc9, hits give low values", "value": 0.942},
      {"measurement": "normalized growth", "setting": "S. cerevisiae deletion strains, locus YLR113W, strain HOG1, hits give low values", "value": "0.831 (active)"},
      {"measurement": "normalized growth", "setting": "S. cerevisiae deletion strains, locus YLR221C, strain rsa3, hits give low values", "value": 0.936},
      {"measurement": "normalized growth", "setting": "S. cerevisiae deletion strains, locus YLR258W, strain gsy2, hits give low values", "value": 0.968},
      {"measurement": "normalized growth", "setting": "S. cerevisiae deletion strains, locus YLR262C, strain YPT6 (second series), hits give low values", "value": 1.01},
      {"measurement": "normalized growth", "setting": "S. cerevisiae deletion strains, locus YLR262C, strain YPT6, hits give low values", "value": 0.755},
      {"measurement": "normalized growth", "setting": "S. cerevisiae deletion strains, locus YLR268W, strain sec22, hits give low values", "value": "0.777 (active)"},
      {"measurement": "normalized growth", "setting": "S. cerevisiae deletion strains, locus YLR320W, strain mms22, hits give low values", "value": "0.872 (active)"},
      {"measurement": "normalized growth", "setting": "S. cerevisiae deletion strains, locus YLR330W, strain CHS5, hits give low values", "value": "0.886 (active)"},
      {"measurement": "normalized growth", "setting": "S. cerevisiae deletion strains, locus YLR342W, strain FKS1 (second series), hits give low values", "value": 0.86},
      {"measurement": "normalized growth", "setting": "S. cerevisiae deletion strains, locus YLR342W, strain FKS1, hits give low values", "value": 0.987},
      {"measurement": "normalized growth", "setting": "S. cerevisiae deletion strains, locus YLR357W, strain rsc2, hits give low values", "value": 1.04},
      {"measurement": "normalized growth", "setting": "S. cerevisiae deletion strains, locus YLR370C, strain arc18, hits give low values", "value": 0.955},
      {"measurement": "normalized growth", "setting": "S. cerevisiae deletion strains, locus YLR371W, strain rom2, hits give low values", "value": 0.917},
      {"measurement": "normalized growth", "setting": "S. cerevisiae deletion strains, locus YLR384C, strain iki3, hits give low values", "value": 0.966},
      {"measurement": "normalized growth", "setting": "S. cerevisiae deletion strains, locus YLR418C, strain cdc73, hits give low values", "value": 0.881},
      {"measurement": "normalized growth", "setting": "S. cerevisiae deletion strains, locus YML016C, strain PPZ1, hits give low values", "value": "0.885 (active)"},
      {"measurement": "normalized growth", "setting": "S. cerevisiae deletion strains, locus YML032C, strain rad52, hits give low values", "value": "0.425 (active)"},
      {"measurement": "normalized growth", "setting": "S. cerevisiae deletion strains, locus YML120C, strain ndi1, hits give low values", "value": 0.96},
      {"measurement": "normalized growth", "setting": "S. cerevisiae deletion strains, locus YML124C, strain tub3, hits give low values", "value": "0.932 (active)"},
      {"measurement": "normalized growth", "setting": "S. cerevisiae deletion strains, locus YMR058W, strain fet3, hits give low values", "value": 0.973},
      {"measurement": "normalized growth", "setting": "S. cerevisiae deletion strains, locus YMR078C, strain ctf18, hits give low values", "value": "0.814 (active)"},
      {"measurement": "normalized growth", "setting": "S. cerevisiae deletion strains, locus YMR125W, strain sto1, hits give low values", "value": 0.98},
      {"measurement": "normalized growth", "setting": "S. cerevisiae deletion strains, locus YMR129W, hits give low values", "value": 0.969},
      {"measurement": "normalized growth", "setting": "S. cerevisiae deletion strains, locus YMR205C, strain PFK2, hits give low values", "value": "0.831 (active)"},
      {"measurement": "normalized growth", "setting": "S. cerevisiae deletion strains, locus YMR223W, strain ubp8, hits give low values", "value": "0.825 (active)"},
      {"measurement": "normalized growth", "setting": "S. cerevisiae deletion strains, locus YMR231W, strain pep5, hits give low values", "value": 0.986},
      {"measurement": "normalized growth", "setting": "S. cerevisiae deletion strains, locus YMR307W, strain GAS1, hits give low values", "value": 0.714},
      {"measurement": "normalized growth", "setting": "S. cerevisiae deletion strains, locus YNL067W, strain RPL9B, hits give low values", "value": "0.805 (active)"},
      {"measurement": "normalized growth", "setting": "S. cerevisiae deletion strains, locus YNL071W, strain lat1, hits give low values", "value": "0.868 (active)"},
      {"measurement": "normalized growth", "setting": "S. cerevisiae deletion strains, locus YNL153C, strain GIM3, hits give low values", "value": 0.888},
      {"measurement": "normalized growth", "setting": "S. cerevisiae deletion strains, locus YNL183C, strain NPR1, hits give low values", "value": 0.878},
      {"measurement": "normalized growth", "setting": "S. cerevisiae deletion strains, locus YNL209W, strain ssb2, hits give low values", "value": 0.96},
      {"measurement": "normalized growth", "setting": "S. cerevisiae deletion strains, locus YNL233W, strain BNI4, hits give low values", "value": "0.841 (active)"},
      {"measurement": "normalized growth", "setting": "S. cerevisiae deletion strains, locus YNL248C, strain rpa49, hits give low values", "value": "0.858 (active)"},
      {"measurement": "normalized growth", "setting": "S. cerevisiae deletion strains, locus YNL250W, strain rad50, hits give low values", "value": "0.662 (active)"},
      {"measurement": "normalized growth", "setting": "S. cerevisiae deletion strains, locus YNL271C, strain bni1, hits give low values", "value": "0.909 (active)"},
      {"measurement": "normalized growth", "setting": "S. cerevisiae deletion strains, locus YNL298W, strain CLA4, hits give low values", "value": "0.881 (active)"},
      {"measurement": "normalized growth", "setting": "S. cerevisiae deletion strains, locus YNL307C, strain MCK1, hits give low values", "value": "0.855 (active)"},
      {"measurement": "normalized growth", "setting": "S. cerevisiae deletion strains, locus YNL322C, strain KRE1 (second series), hits give low values", "value": 0.919},
      {"measurement": "normalized growth", "setting": "S. cerevisiae deletion strains, locus YNR049C, strain mso1, hits give low values", "value": 0.962},
      {"measurement": "normalized growth", "setting": "S. cerevisiae deletion strains, locus YNR052C, strain pop2, hits give low values", "value": "0.885 (active)"},
      {"measurement": "normalized growth", "setting": "S. cerevisiae deletion strains, locus YOL006C, strain TOP1, hits give low values", "value": 0.64},
      {"measurement": "normalized growth", "setting": "S. cerevisiae deletion strains, locus YOL012C, strain htz1", "value": 0.55},
      {"measurement": "normalized growth", "setting": "S. cerevisiae deletion strains, locus YOL147C, strain pex11, hits give low values", "value": "0.898 (active)"},
      {"measurement": "normalized growth", "setting": "S. cerevisiae deletion strains, locus YOR001W, strain rrp6, hits give low values", "value": "0.857 (active)"},
      {"measurement": "normalized growth", "setting": "S. cerevisiae deletion strains, locus YOR061W, strain CKA2, hits give low values", "value": "0.876 (active)"},
      {"measurement": "normalized growth", "setting": "S. cerevisiae deletion strains, locus YOR069W, strain VPS5, hits give low values", "value": "0.891 (active)"},
      {"measurement": "normalized growth", "setting": "S. cerevisiae deletion strains, locus YOR070C, strain gyp1, hits give low values", "value": 0.967},
      {"measurement": "normalized growth", "setting": "S. cerevisiae deletion strains, locus YOR080W, strain dia2, hits give low values", "value": 0.988},
      {"measurement": "normalized growth", "setting": "S. cerevisiae deletion strains, locus YOR083W, strain WHI5, hits give low values", "value": 0.948},
      {"measurement": "normalized growth", "setting": "S. cerevisiae deletion strains, locus YOR106W, strain vam3, hits give low values", "value": 0.966},
      {"measurement": "normalized growth", "setting": "S. cerevisiae deletion strains, locus YOR136W, strain idh2, hits give low values", "value": 0.964},
      {"measurement": "normalized growth", "setting": "S. cerevisiae deletion strains, locus YOR144C, strain elg1, hits give low values", "value": "0.906 (active)"},
      {"measurement": "normalized growth", "setting": "S. cerevisiae deletion strains, locus YOR184W, strain ser1, hits give low values", "value": "0.73 (active)"},
      {"measurement": "normalized growth", "setting": "S. cerevisiae deletion strains, locus YOR231W, strain MKK1, hits give low values", "value": 0.898},
      {"measurement": "normalized growth", "setting": "S. cerevisiae deletion strains, locus YOR265W, strain rbl2, hits give low values", "value": 0.974},
      {"measurement": "normalized growth", "setting": "S. cerevisiae deletion strains, locus YOR270C, strain vph1, hits give low values", "value": 0.856},
      {"measurement": "normalized growth", "setting": "S. cerevisiae deletion strains, locus YOR290C, strain snf2, hits give low values", "value": 0.937},
      {"measurement": "normalized growth", "setting": "S. cerevisiae deletion strains, locus YOR316C, strain cot1, hits give low values", "value": 0.933},
      {"measurement": "normalized growth", "setting": "S. cerevisiae deletion strains, locus YPL051W, strain arl3, hits give low values", "value": 0.989},
      {"measurement": "normalized growth", "setting": "S. cerevisiae deletion strains, locus YPL055C, strain LGE1, hits give low values", "value": 0.89},
      {"measurement": "normalized growth", "setting": "S. cerevisiae deletion strains, locus YPL078C, strain atp4, hits give low values", "value": 1.02},
      {"measurement": "normalized growth", "setting": "S. cerevisiae deletion strains, locus YPL106C, strain sse1, hits give low values", "value": 0.913},
      {"measurement": "normalized growth", "setting": "S. cerevisiae deletion strains, locus YPL240C, strain hsp82, hits give low values", "value": 0.97},
      {"measurement": "normalized growth", "setting": "S. cerevisiae deletion strains, locus YPL256C, strain CLN2, hits give low values", "value": 0.855},
      {"measurement": "normalized growth", "setting": "S. cerevisiae deletion strains, locus YPR119W, strain clb2, hits give low values", "value": "0.925 (active)"},
      {"measurement": "normalized growth", "setting": "S. cerevisiae deletion strains, locus YPR141C, strain kar3, hits give low values", "value": "0.886 (active)"},
      {"measurement": "normalized growth", "setting": "S. cerevisiae deletion strains, locus YPR163C, strain tif3, hits give low values", "value": "0.781 (active)"},
      {"measurement": "normalized growth", "setting": "S. cerevisiae deletion strains, locus YPR167C, strain met16, hits give low values", "value": "0.864 (active)"},
      {"measurement": "normalized growth", "setting": "S. cerevisiae deletion strains, strain wtn01, hits give low values", "value": "0.795 (active)"},
      {"measurement": "normalized growth", "setting": "S. cerevisiae strains, strain wild type, hits give low values", "value": "0.854 (active)"}
    ]}
  ]
}
